We go through 40 compounds from PubChem BioAssay (Tox21).

The structures appear in SMILES notation. A number with no mark means an inactive call. Activity calls are given as the source filed them. Calls come from the whole dose curve; as a rule, active = well fitted curve in the direction sought with a large enough effect in the repeat runs; inconclusive = weak or mixed curves; inactive = flat fitted curve, though single readings scatter.
% is set by controls: 0 for no effect and ±100 for the full control effect.

The assay can be described thus: qHTS assay to test for compound auto fluorescence at 535 nm (green) in HEK293 cell free culture (AID 720682). Particulars: cell-free medium, green autofluorescence 485/535 nm, stronger effect = higher value; series mostly up to 91.3 µM; activity change: at the top concentration. The text has this:
U.S. Tox21 Program National Center for Advancing Translational Sciences [NCATS] NIH Chemical Genomics Center [NCGC] U.S. Environmental Protection Agency [EPA] National Institutes of Environmental Health Sciences [NIEHS] National Toxicology Program [NTP] U.S. Food and Drug Administration [FDA] Tox21 Assay Overview: Compound auto fluorescence often interferes with screening of the compound library against various biological targets and signaling pathways. Some of these compounds may have fluorophoric properties. Such properties may interfere with the assay outputs resulting in false positives and/or negatives. To decrease such complications and ensure the compound activities are relevant in terms of biological response, the Tox21 10K compound library was screened for auto fluorescence. From the fluorophores used as reporter signals in our screening assays, the auto fluorescence equivalencies of compounds against three fluorophores have been evaluated: Triamterene, Fluorescein and Rose Bengal sodium for blue, green and red fluorescence, respectively. The fluorescence intensities were measured using Excitation/Emission wavelengths at 405/460nm, 485/535nm and 540/590nm for blue, green and red labels, respectively. This assay includes the green fluorescence data.
Tox21 Assay Protocol Summary: 5 uL of culture medium (DMEM containing 10% FBS) per well was dispensed into black wall/clear bottom 1536-well plates using a Multidrop Combi Dispenser (ThermoFisher Scientific, Waltham, MA). After 23 nL compound or DMSO vehicle was transferred into assay plate by a pintool work station (Kalypsys, San Diego, CA), fluorescence intensities in the assay plates were measured by an Envision (PerkinElmer, Shelton, CT) plate reader using three labels for measuring blue, green and red fluorescence at […] 460, 535 and 590nm respectively.
A general note: In qHTS, concentration-response curves come from the screen itself.
Consider `CCCCC`, for which the compound was called inactive.

In the case of `C=CC1CC2C=CC1C2` (stereo not given), the “activity change” value was -0.0254%.

Take `O=C1CCC(=O)O1`: the “activity change” value was 0.0958%.

As to `CN(C)C(=O)NC1(c2ccccc2)CCN(CC[C@@]2(c3ccc(F)c(F)c3)CN(C(=O)c3ccccc3)CCO2)CC1`, the “activity change” value is -0.0145%.

Consider `Nc1ccccc1S(=O)(=O)c1ccccc1`, for which the “activity change” value was -0.0289%.

`CCCCCCCCCCCc1ccccc1`: the “activity change” value is 0.0433%.

For the compound `CCCCc1ncc(/C=C(\Cc2cccs2)C(=O)O)n1Cc1ccc(C(=O)O)cc1`, the “activity change” value is 0.0502% [at 46 µM].

As for `CC(C)Nc1ccc(NC(C)C)c2c1C(=O)c1ccccc1C2=O`, the “activity change” value is -0.0763% [at 46 µM].

For the compound `CN(C)c1ccc(CCO)cc1`, the “activity change” value was 0.0133%.

Take `CCOc1ccc(N)c([N+](=O)[O-])c1`: the “activity change” value is -0.0755%.

As for `Nc1ccc(S(=O)(=O)Nc2ccccc2)cc1`, the “activity change” value was 0.0454% [at 46 µM].

Take `O=C(O)c1ccccc1Cl`: the “activity change” value is -0.0669%.

With `COc1ccc(-c2nc3ccc(C4=NNC(=O)CC4C)cc3[nH]2)cc1` (stereo not given), the “activity change” value is -0.0244% [at 46 µM].

Consider `CCCCNc1ccc(C(=O)OCCOCCOCCOCCOCCOCCOCCOCCOCCOC)cc1`, for which the activity change was -0.0595% [at 18.6 µM].

For the compound `C=CC(=O)OCCOCCOCCOCCOC(=O)C=C`, the call was inactive.

In the case of `O=C1OC(=O)C2C3C=CC(C3)C12` (stereo not given), the “activity change” value was -0.135%.

For `CC[N+](C)(CC)CCOC(=O)C(O)(c1ccccc1)C1CCCCC1` (stereo not given), the “activity change” value was 0.0592% [at 46 µM].

Turning to `O=[N+]([O-])c1ccc(NCCO)c(OCCO)c1`, the “activity change” value is -0.0615%.

For `CC(C)(C)Cl`, the “activity change” value is 0.0503% [at 95.7 µM].

On to `COc1ccnc(CS(=O)c2nc3ccc(OC(F)F)cc3[nH]2)c1OC` (stereo not given), for which the “activity change” value was 0.0533% [at 46 µM].

Regarding `N=c1ccn2c(n1)O[C@H]1[C@H](O)[C@@H](CO)O[C@H]12`, the compound was called inactive.

On to `CO[C@@H]1[C@H](OC(=O)/C=C/C=C/C=C/C=C/C(=O)O)CC[C@]2(CO2)[C@H]1[C@@]1(C)O[C@@H]1CC=C(C)C`, for which the call was inactive.

With `Cn1c(=O)cc(Oc2ccc(F)cc2F)c2cnc(NCC(C)(C)O)nc21`, the “activity change” value is -0.116%.

On to `CCCOC(C(=O)OC1CCN(C)CC1)(c1ccccc1)c1ccccc1`, for which the “activity change” value is 0.0654% [at 46 µM].

Turning to `Cc1cccc(C)c1NC(=O)CN(CC(=O)O)CC(=O)O`, the “activity change” value is -0.022% [at 46 µM].

`C[C@H](CCC(=O)O)[C@H]1CC[C@H]2[C@@H]3CC[C@@H]4C[C@H](O)CC[C@]4(C)[C@H]3C[C@H](O)[C@]12C`: the compound was called inactive.

On to `COC(=O)C1=C(C)NC(COC(N)=O)=C(C(=O)OC(C)C)C1c1cccc(Cl)c1Cl` (stereo not given), for which the “activity change” value was 0.002% [at 46 µM].

Regarding `CC(=O)[O][Al][O]C(C)=O`, the outcome was inactive.

As to `CCCNCC(O)COc1ccccc1C(=O)CCc1ccccc1` (stereo not given), the “activity change” value is 0.121% [at 46 µM].

Consider `CN(C)CCCN1c2ccccc2Sc2ccccc21`, for which the activity change was -0.0157% [at 18.6 µM].

For `O=CC1CC=CCC1` (stereo not given), the “activity change” value was -0.0306%.

Regarding `CN(Cc1ccc(C(C)(C)C)cc1)Cc1cccc2ccccc12`, the compound was called inactive.

Take `CCC(C)O` (stereo not given): the “activity change” value was 0.0331% [at 95.7 µM].

With `C[C@@H]1C[C@H]2O[C@@]3(O[C@@H]2C(C)(C)O)[C@H](O)[C@@]2(C)[C@@H]4CC[C@H]5C(C)(C)[C@@H](O[C@@H]6OC[C@@H](O)[C@H](O)[C@H]6O)CC[C@@]56C[C@@]46CC[C@]2(C)[C@@H]13`, the “activity change” value was 0.0154%.

As to `CC(C)(O)c1ccc(CNC(=O)c2cccnc2Oc2ccc(F)cc2)cc1`, the “activity change” value was -0.0717%.

For `CC(C)O.CC(C)O.CCOC(=O)/C=C(\C)O.CCOC(=O)/C=C(\C)O.[Ti]`, the “activity change” value was 0.0034%.

In the case of `Cc1cccc(C)c1OCC(=O)N[C@@H](Cc1ccccc1)[C@@H](O)C[C@H](Cc1ccccc1)NC(=O)[C@H](C(C)C)N1CCCNC1=O`, the “activity change” value was 0.109% [at 46 µM].

In the case of `CCCCCC[C@@H](O)C/C=C\CCCCCCCC(=O)OC`, the “activity change” value is 0.0256%.

Regarding `CCO[Si](CCCCl)(OCC)OCC`, the “activity change” value is -0.005%.

As to `C[C@@H](c1ncncc1F)C(O)(Cn1cncn1)c1ccc(F)cc1F` (stereo not given in full), the “activity change” value was 0.0704% [at 46 µM].
